From PubChem BioAssay (NCI)
The panel holds about 83,000 compounds, 20% with a hit somewhere; the sample as a whole holds those more often.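 The test compound was applied at a single concentration to cells in 96-well plates for 48 hours, and percent growth was recorded.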 Unmarked numbers belong to inactive results. Active and inactive are the calls of the source. The calls were made as follows: active = growth percent below 10; inactive = the rest.

How the values were obtained:
Experiment in all cases: NCI-60 one-dose screen, 48 h (100 = growth as untreated, 0 = no growth, -100 = all killed)
Conditions in all cases: 10 µM unless noted
NCI-H23 lung = test system: NCI-H23 lung
NCI-H322M lung = test system: NCI-H322M lung
HOP-62 NSCLC = test system: HOP-62 NSCLC
NCI-H460 lung = test system: NCI-H460 lung
HOP-92 NSCLC = test system: HOP-92 NSCLC
NCI-H522 lung = test system: NCI-H522 lung
A549/ATCC NSCLC = test system: A549/ATCC NSCLC
786-0 renal = test system: 786-0 renal
COLO 205 colon = test system: COLO 205 colon
DU-145 prostate = test system: DU-145 prostate
K-562 leukemia = test system: K-562 leukemia
MALME-3M melanoma = test system: MALME-3M melanoma
MDA-MB-231 breast = test system: MDA-MB-231 breast
RXF 393 renal = test system: RXF 393 renal
SF-268 CNS = test system: SF-268 CNS
SF-295 CNS = test system: SF-295 CNS
SF-539 CNS = test system: SF-539 CNS
UACC-257 melanoma = test system: UACC-257 melanoma
M14 melanoma = test system: M14 melanoma
HCT-15 colon = test system: HCT-15 colon

| SMILES | growth (NCI-H23 lung) | growth (NCI-H322M lung) | growth (HOP-62 NSCLC) | growth (NCI-H460 lung) | growth (HOP-92 NSCLC) | growth (NCI-H522 lung) | growth (A549/ATCC NSCLC) | growth (786-0 renal) | growth (COLO 205 colon) | growth (DU-145 prostate) | growth (K-562 leukemia) | growth (MALME-3M melanoma) | growth (MDA-MB-231 breast) | growth (RXF 393 renal) | growth (SF-268 CNS) | growth (SF-295 CNS) | growth (SF-539 CNS) | growth (UACC-257 melanoma) | growth (M14 melanoma) | growth (HCT-15 colon) |
| --- | --- | --- | --- | --- | --- | --- | --- | --- | --- | --- | --- | --- | --- | --- | --- | --- | --- | --- | --- | --- |
| O=C1c2cc(Cl)ccc2Oc2cc([N+](=O)[O-])ccc2N1c1ccc(F)cc1F | 94.1% | 92.5% | 87.8% | 93.2% | 98.9% | 49.9% | 66.7% | 93.6% | 96.5% | 89.8% | 78.8% | 103% | 83% | 89.6% | 72.9% | 94.6% | 96.7% | 91% | 99.2% | 86.9% |
| Cc1ccc(NC2=CC(=O)C(=O)c3ccccc32)c(C)c1 | -25.5% (active) | 57.7% | 27.3% | -56.7% (active) | 123% | 47.6% | 5.75% (active) | 99.4% | 85% | -60.8% (active) | 61.3% | 62.5% | 49.5% | 85.5% | 63.2% | 34.6% | 48.8% | 23.1% | -15.5% (active) |  |
| COc1cccc(C2=NN3C(C2)c2ccccc2OC3c2ccc(/C=C3\SC(=O)NC3=O)cc2)c1 (stereo unspecified) | 92.3% | 97.8% | 110% | 101% | 106% | 87.8% | 103% | 95.6% | 119% | 106% | 105% | 105% | 95.4% | 105% | 94.6% | 94.3% | 102% | 106% | 104% |  |
| Nc1ccc(-c2ccc(-c3ccccc3N)c3[nH]c4ccccc4c23)cc1 | 28.4% | 41.4% | 42.1% | 16.1% | 36.9% | 46.4% | 30.4% | 46% | 13.2% | 10.2% | 13.4% | 36.8% | 36.2% | 24.5% | 39.5% | 22.2% | 28% | 33.2% | 6.58% (active) | 19.5% |
| Oc1c(C(Nc2ccccn2)c2cccc(Oc3ccccc3)c2)ccc2cccnc12 (stereo unspecified) | -73.3% (active) | -94.4% (active) | -95.7% (active) | -86.3% (active) | -86.9% (active) | -84.7% (active) | -81.8% (active) | -81.4% (active) | -90.8% (active) | -96% (active) | -64.1% (active) | -74.8% (active) | -89.3% (active) | -92% (active) | -86.7% (active) | -86.9% (active) | -93.1% (active) | -77.1% (active) | -68.6% (active) |  |
| CCOC(=O)c1cc2c(n1Cc1cccc(OC)c1)-c1oncc1CCC2 | 36.4% | 74.8% | 39.9% | 17.9% | 67.4% | 14.5% | 42.3% | 51.7% | -17.5% (active) | 23.3% | 10.8% | -0.828% (active) | 53.9% | 21.4% | 38.8% | 7.73% (active) | 2.09% (active) | 42.7% |  |  |
| O=C(Nc1ccc(N2CCNCC2)cc1)c1[nH]ncc1Nc1cc(Oc2ccccc2)ncn1 | 20.6% | -5.19% (active) | 3.29% (active) | -47.1% (active) | -21% (active) | 8.05% (active) | -49.8% (active) | 2.25% (active) | -49.1% (active) | 15.9% | 8.34% (active) | 58.4% | -20.9% (active) | -89.2% (active) | 35% | -70.2% (active) | -46.2% (active) | 29.7% | 12.9% | -35.9% (active) |
| CN(C)c1ccc(/C=C/c2ccnc3c(O)cccc23)cc1 | 34.8% | 28.7% | 20.3% | 0.902% (active) | 53.5% | -10.9% (active) | 3.5% (active) | -10.5% (active) | 99.7% | 13.9% | 5.89% (active) | -2.62% (active) | 36.5% | 36.1% | 12.5% | -8% (active) | 2.91% (active) | -15.5% (active) | -22.5% (active) |  |
| CN=c1ccc2nc3ccc(N)cc3sc-2c1 | 13.3% | 42% | 29% | 27.6% | 53.5% | 10.5% | 9.37% (active) | 48.8% | 1.63% (active) | 75.3% | 20.7% | -22.9% (active) | 7.68% (active) | 49.9% | 16.1% | -43.1% (active) | 12% | -19.3% (active) | 9.39% (active) | 30.3% |
| CC/C(=C(\CC)c1ccc(OCC[N+](C)(C)C)cc1)c1ccc(OC)cc1 | 56.7% | 99.3% | 62.4% | 40.1% | 45.3% | 32.7% | 53% | 91.1% | 6.92% (active) | 94.9% | 30.4% | 68.3% | 71.9% | 29% | 61.2% | 76.2% | 59.9% | 39% | 58.1% | 97.6% |
| COc1ccc(C2=NN(/C=C3\SC(=O)NC3=Nc3ccc(F)cc3)C(c3ccc(F)cc3)C2)cc1 (stereo unspecified) | 96.9% | 93.7% | 105% | 101% | 99.7% | 91.2% | 92% | 92.7% | 106% | 102% | 94.3% | 94.3% | 93.8% | 96% | 97.9% | 90.8% | 106% | 103% | 104% |  |
| COc1ccc(CN2CCCC(C(=O)c3ccc(C(F)(F)F)cc3)C2)c(O)c1 (stereo unspecified) | 37.3% | 80.6% | 37.5% | 7.11% (active) | 36.5% | -36.6% (active) | 32.3% | 41.5% | -23.1% (active) | 50.6% | 7.39% (active) | 12.7% | 7.33% (active) | 20.4% | 30.5% | -20.8% (active) | 14.8% | 40.1% | 18.9% |  |
| COc1ccc(/C=c2\sc3n(c2=O)NC2C(N=3)N(C)C(=O)N2C)cc1 (stereo unspecified) | 96.6% | 92% | 101% | 108% | 100% | 86.6% | 99.8% | 97.7% | 102% | 110% | 89.3% | 97.6% | 96.8% | 101% | 93.5% | 100% | 95.5% | 102% | 96.5% | 96.4% |
| COc1cc(C(=O)O/N=C(\N)Cc2cccc3ccccc23)cc(OC)c1OC | 80.7% | 18.1% | 27.6% | -47.9% (active) | -7.36% (active) | -10.9% (active) | 12.2% | 45.9% | -92.6% (active) | 47.5% | -43.2% (active) | -85.9% (active) | -46.6% (active) | 7.59% (active) | 17.6% | -84.6% (active) | -88.7% (active) | -89.3% (active) | -72.7% (active) |  |
| COc1ccc(C(=O)Nc2ccc3nc(N4CCCCC4)cc(C)c3c2)cc1OC | 96.8% | 117% | 115% | 51.9% | 40.8% | 98.3% | 85.2% | 85.4% | 95.9% | 83.9% | -18.6% (active) | 64.8% | 48.3% | 92.3% | 89.5% | 48.6% | 82.2% | 102% | 83.9% | 31.6% |
| O=C1/C(=C/c2cccc(O)c2)COc2ccc(O)cc21 | 86.5% | 98.2% | 103% | 76.3% | 104% | 36.6% | 103% | 82.1% | 102% | 80.5% | 7.52% (active) | 78.6% | 103% | 115% | 90.3% | 105% | 92.3% | 93.3% | 85.3% | 10.6% |
